Measurements as given in PubChem BioAssay (NCI).
This is part of a sample that, as a whole, favours compounds with a hit. Of some 79,000 tested, about 15% had one in any assay. Calls of active or inactive are those of the source. Rule as the data show it: active = growth inhibition above about 70%; inactive = the rest.

Assays:
[1] = NCI Yeast Anticancer Drug Screen. Data for the rad52 strain (AID 147);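 also: 0% = growth of vehicle-treated control cultures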; conditions: S. cerevisiae rad52 mutant growth inhibition, hits give high values
Summary of the method: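 Inhibition of yeast growth, referenced to vehicle controls, was the measured output for a strain with defective DNA damage repair.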

[2] = NCI Yeast Anticancer Drug Screen. Data for the wt1 strain (AID 149);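 also: 0% = growth of vehicle-treated wt1 cultures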; conditions: S. cerevisiae wt1 strain (SPY 50644) growth inhibition, hits give high values
Summary of the method: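 Compounds are added to wt1 yeast cultures. Growth is then measured. Inhibition is expressed relative to vehicle-treated controls.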

[3] = NCI Yeast Anticancer Drug Screen. Data for the rad50EPP+ strain (AID 151);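 also: 0% = growth of vehicle-treated control cultures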; conditions: S. cerevisiae rad50 mutant strain, hits give high values
Summary of the method: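 Genetically defined yeast (rad50EPP+, DNA damage repair alteration) is grown with compound, and inhibition of growth is expressed relative to vehicle-treated controls.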

[4] = NCI Yeast Anticancer Drug Screen. Data for the mgt1 strain (AID 153); conditions: S. cerevisiae mgt1 mutant growth inhibition, hits give high values
Summary of the method: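 In the mgt1 strain, test compounds were added and growth inhibition was determined relative to vehicle-treated controls.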

[5] = NCI Yeast Anticancer Drug Screen. Data for the rad50 strain (AID 155);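 also: 0% = growth of vehicle-only cultures of the same strain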; conditions: S. cerevisiae rad50 strain growth inhibition, hits give high values
Summary of the method: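 Inhibition values express reduced yeast growth in compound-treated cultures relative to vehicle-treated controls.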

[6] = NCI Yeast Anticancer Drug Screen. Data for the mec2-1 strain (AID 157); conditions: S. cerevisiae mec2-1 strain, hits give high values
Summary of the method: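 Each compound was tested on mec2-1 yeast, a strain altered in DNA damage repair or cell cycle control. Growth inhibition is reported relative to vehicle.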

[7] = NCI Yeast Anticancer Drug Screen. Data for the rad14 strain (AID 159);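 also: 0% = growth of vehicle-treated control cultures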; conditions: S. cerevisiae rad14 strain growth inhibition, hits give high values
Summary of the method: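 A mutant yeast strain defective in DNA damage repair is treated with compound; inhibition of its growth is scored against untreated, vehicle-exposed cultures.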

[8] = NCI Yeast Anticancer Drug Screen. Data for the sgs1 mgt1 strain (AID 161);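 also: 0% = growth of cultures given vehicle only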; conditions: S. cerevisiae sgs1 mgt1 strain, hits give high values
Summary of the method: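 Mutant yeast exposed to compound; growth scored against vehicle-only wells.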

[9] = NCI Yeast Anticancer Drug Screen. Data for the CLN2oe strain (AID 163);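 also: 0% = growth of vehicle-only control cultures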; conditions: S. cerevisiae CLN2oe strain, hits give high values
Summary of the method: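 First, the altered yeast strain was treated with each compound; second, its growth was measured; finally, inhibition was derived by comparison with vehicle controls.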

[10] = NCI Yeast Anticancer Drug Screen. Data for the cln2 rad14 strain (AID 165);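 also: 0% = growth equal to vehicle treated cultures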; conditions: S. cerevisiae cln2 rad14 strain, hits give high values
Summary of the method: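 Test compounds were added to cln2 rad14 yeast cultures; inhibition of growth was then determined by comparison with vehicle treatment.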

[11] = NCI Yeast Anticancer Drug Screen. Data for the bub3 strain (AID 167); conditions: S. cerevisiae bub3 mutant strain, hits give high values
Summary of the method: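 Steps: expose the mutant yeast strain to compound; grow alongside vehicle-treated cultures; measure growth; express inhibition against the vehicle cultures.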

[12] = NCI Yeast Anticancer Drug Screen. Data for the wt2 strain (AID 169);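 also: 0% = growth of vehicle-treated yeast cultures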; conditions: S. cerevisiae wt2 strain growth inhibition, hits give high values
Summary of the method: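 The panel's yeast strains carry defined changes in DNA repair or cell cycle genes. Each strain is grown with compound, and growth loss is scored relative to vehicle.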

[13] = NCI Yeast Anticancer Drug Screen. Data for the sgs1 strain (AID 173);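 also: 0% = growth of vehicle-only control cultures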; conditions: S. cerevisiae sgs1 mutant, hits give high values
Summary of the method: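 Vehicle-treated cultures served as reference for growth inhibition of a yeast strain altered in DNA damage repair or cell cycle control after compound exposure.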

[14] = NCI Yeast Anticancer Drug Screen. Data for the mlh1 rad18 strain (AID 175); conditions: S. cerevisiae mlh1 rad18 strain growth inhibition, hits give high values
Summary of the method: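 Inhibition values reflect reduced growth of mutant yeast versus vehicle-treated controls following compound exposure; the mutations affect DNA damage repair.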

[15] = NCI Yeast Anticancer Drug Screen. Data for the rad18 strain (AID 177); conditions: S. cerevisiae rad18 mutant growth inhibition, hits give high values
Summary of the method: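 Steps: expose repair-mutant yeast to compound; measure growth; express as inhibition relative to vehicle control.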

[16] = at 5.0 µM (retest, dose inferred, filed as 0.5)
[17] = at 50.0 µM (retest, dose inferred, filed as 5.0)

Measured: growth inhibition

CCCN=Cc1cc(Cc2ccc(O)c(C=NCCC)c2)ccc1O
active: [1]; at 1.2 µM 70% | [1]; at 3.7 µM 95% | [1]; at 11.0 µM 98% | [1]; at 33.0 µM 98% | [1]; at 100.0 µM 97% | [2]; at 3.7 µM 97% | [2]; at 11.0 µM 98% | [2]; at 33.0 µM 99% | [2]; at 100.0 µM 99% | [3]; at 3.7 µM 85% | [3]; at 11.0 µM 96% | [3]; at 33.0 µM 98% | [3]; at 100.0 µM 99% | [4]; at 3.7 µM 97% | [4]; at 11.0 µM 99% | [4]; at 33.0 µM 98% | [4]; at 100.0 µM 97% | [5]; at 1.2 µM 70% | [5]; at 3.7 µM 97% | [5]; [16] 93% | [5]; at 11.0 µM 99% | [5]; at 33.0 µM 99% | [5]; [17] 99% | [5]; at 50.0 µM 91% | [5]; at 100.0 µM 98% | [6]; at 1.2 µM 92% | [6]; at 3.7 µM 98% | [6]; [16] 99% | [6]; at 11.0 µM 99% | [6]; at 33.0 µM 98% | [6]; [17] 99% | [6]; at 50.0 µM 91.5% | [6]; at 100.0 µM 98% | [7]; at 3.7 µM 97% | [7]; at 11.0 µM 98% | [7]; at 33.0 µM 99% | [7]; at 100.0 µM 98% | [8]; at 50.0 µM 92.2% | [9]; at 1.2 µM 78% | [9]; at 3.7 µM 97% | [9]; at 11.0 µM 98% | [9]; at 33.0 µM 99% | [9]; at 100.0 µM 98% | [10]; at 50.0 µM 91.4% | [11]; at 3.7 µM 95% | [11]; at 11.0 µM 98% | [11]; at 33.0 µM 98% | [11]; at 50.0 µM 90.8% | [11]; at 100.0 µM 97% | [12]; at 3.7 µM 98% | [12]; at 11.0 µM 99% | [12]; at 33.0 µM 99% | [12]; at 100.0 µM 98% | [13]; at 3.7 µM 89% | [13]; at 11.0 µM 98% | [13]; at 33.0 µM 98% | [13]; at 100.0 µM 97% | [14]; [16] 98% | [14]; [17] 99% | [14]; at 50.0 µM 89.3%
inactive: [2]; at 1.2 µM 64% | [3]; at 1.2 µM 27% | [4]; at 1.2 µM 45% | [7]; at 1.2 µM 57% | [8]; [16] -15% | [8]; [17] -85% | [10]; [16] -41% | [10]; [17] -84% | [11]; at 1.2 µM 64% | [11]; [16] -49% | [11]; [17] -86% | [12]; at 1.2 µM 29% | [13]; at 1.2 µM 58%

CCOP(=O)(OCC)/C(C#N)=C\c1cccc2ccccc12
inactive: [1]; at 1.2 µM -2% | [1]; at 3.7 µM -1% | [1]; at 11.0 µM 12% | [2]; at 1.2 µM 2% | [2]; at 3.7 µM 8% | [2]; at 11.0 µM 6% | [3]; at 1.2 µM 8% | [3]; at 3.7 µM 10% | [3]; at 11.0 µM 3% | [3]; at 33.0 µM 22% | [3]; at 100.0 µM 41% | [4]; at 1.2 µM -6% | [4]; at 3.7 µM -10% | [4]; at 11.0 µM -21% | [5]; at 1.2 µM -4% | [5]; at 3.7 µM 1% | [5]; [16] 14% | [5]; at 11.0 µM 22% | [6]; at 1.2 µM 4% | [6]; at 3.7 µM 16% | [6]; [16] -19% | [6]; at 11.0 µM 15% | [7]; at 1.2 µM -8% | [7]; at 3.7 µM -13% | [7]; at 11.0 µM -25% | [8]; [16] 53% | [9]; at 1.2 µM 13% | [9]; at 3.7 µM 2% | [9]; at 11.0 µM -7% | [9]; at 33.0 µM 59% | [10]; [16] 12% | [11]; at 1.2 µM -29% | [11]; at 3.7 µM -13% | [11]; [16] -3% | [11]; at 11.0 µM -41% | [12]; at 1.2 µM -6% | [12]; at 3.7 µM -2% | [12]; at 11.0 µM 2% | [13]; at 1.2 µM 22% | [13]; at 3.7 µM 23% | [13]; at 11.0 µM 43% | [14]; [16] -13% | [15]; at 1.2 µM 15% | [15]; at 3.7 µM 21% | [15]; at 11.0 µM 47%
active: [1]; at 33.0 µM 92% | [1]; at 100.0 µM 97% | [2]; at 33.0 µM 87% | [2]; at 100.0 µM 98% | [4]; at 33.0 µM 84% | [4]; at 100.0 µM 98% | [5]; at 33.0 µM 92% | [5]; [17] 90% | [5]; at 50.0 µM 85.7% | [5]; at 100.0 µM 98% | [6]; at 33.0 µM 85% | [6]; [17] 93% | [6]; at 50.0 µM 88.2% | [6]; at 100.0 µM 98% | [7]; at 33.0 µM 87% | [7]; at 100.0 µM 97% | [8]; [17] 90% | [8]; at 50.0 µM 89.2% | [9]; at 100.0 µM 98% | [10]; [17] 93% | [10]; at 50.0 µM 88.8% | [11]; at 33.0 µM 83% | [11]; [17] 95% | [11]; at 50.0 µM 89.2% | [11]; at 100.0 µM 97% | [12]; at 33.0 µM 82% | [12]; at 100.0 µM 98% | [13]; at 33.0 µM 93% | [13]; at 100.0 µM 99% | [14]; [17] 95% | [14]; at 50.0 µM 86.2% | [15]; at 33.0 µM 95% | [15]; at 100.0 µM 98%
